Results from PubChem BioAssay (Tox21).
Results filed as inconclusive are left out. Activity calls are given as the source filed them. The call rests on the fitted dose curve; in most records, active means well fitted curve in the direction sought with a large enough effect in the repeat runs; inconclusive means weak or mixed curves; inactive means no such curve, though single readings can be large; an effect the other way counts as inactive or inconclusive.

Key:
[1] = qHTS RealTime-Glo MT Cell Viability Assay in HEK293 cells - 0 hour (AID 1224880); further: top concentration of the series differs between compounds; nearly all actives have a fitted effect of over 45% in size
Method in brief: (§1)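 Real-time viability in HEK293: signal arises when living cells convert a prosubstrate for NanoLuc in the medium, so luminescence tracks viable cell number. Compound (23 nL, DMSO) added 5 h post-seeding; kinetic reads at 0–40 h, 37 C.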

[2] = A CellTox Green Cytotoxicity Assay to monitor cytotoxicity in HEK293 cells - 32 hour (AID 1224881); further: nearly all actives have a fitted effect of over 40% in size; further: potency means the concentration at half of the fitted maximal effect
Method in brief: (§2)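 Cells (HEK293, 600/well) and dye reagent are dispensed together. After 5 h at 37 C, 23 nL compound is pinned in. Plates stay at 37 C for 40 h with fluorescence read at 0h, 8h, 16h, 24h, 32h and 40h.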

[3] = A CellTox Green Cytotoxicity Assay to monitor cytotoxicity in HepG2 cells - 32 hour (AID 1224883); further: nearly all actives have a fitted effect of over 50% in size; further: potency means the concentration at half of the fitted maximal effect
Method in brief: (§3)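 Cells and non-lytic dye reagent are dispensed together (600 HepG2 cells/well) and incubated 5 h before DMSO compound transfer. Kinetic fluorescence is then recorded in the same wells during 40 h at 37 C.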

[4] = A CellTox Green Cytotoxicity Assay to monitor cytotoxicity in HEK293 cells - 8 hour (AID 1224884); further: nearly all actives have a fitted effect of over 35% in size
Method in brief: as §2

[5] = qHTS RealTime-Glo MT Cell Viability Assay in HepG2 cells - 16 hour (AID 1224885); further: nearly all actives have a fitted effect of over 50% in size; further: potency means the concentration at half of the fitted maximal effect
Method in brief: (§4)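 HepG2 suspension premixed with RealTime-Glo reagents is plated at 600 cells per well and left 5 h at 37 C/5% CO2. Compounds in DMSO then go in, and bioluminescence reflecting viable cell number is recorded over 40 h.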

[6] = qHTS RealTime-Glo MT Cell Viability Assay in HEK293 cells - 24 hour (AID 1224886); further: nearly all actives have a fitted effect of over 50% in size; further: potency means the concentration at half of the fitted maximal effect
Method in brief: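 Reads taken at 0, 8, 16, 24, 32 and 40 h from the same wells. HEK293 cells (600/well) carried RealTime-Glo reagents from seeding, with compound added after a 5 h settle at 37 C.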

[7] = qHTS RealTime-Glo MT Cell Viability Assay in HEK293 cells - 8 hour (AID 1224887); further: nearly all actives have a fitted effect of over 50% in size; further: potency means the concentration at half of the fitted maximal effect
Method in brief: as §1

[8] = A CellTox Green Cytotoxicity Assay to monitor cytotoxicity in HEK293 cells - 16 hour (AID 1224888); further: nearly all actives have a fitted effect of over 35% in size
Method in brief: as §2

[9] = qHTS RealTime-Glo MT Cell Viability Assay in HepG2 cells - 0 hour (AID 1224889); further: nearly all actives have a fitted effect of over 50% in size
Method in brief: as §4

[10] = A CellTox Green Cytotoxicity Assay to monitor cytotoxicity in HepG2 cells - 0 hour (AID 1224882); further: nearly all actives have a fitted effect of over 35% in size
Method in brief: as §3

Measured: Potency

CC1CC(C)C(=O)C1=O (stereo not given)
active: [6] 13.8 µM
inactive: [1] | [2] | [3] | [4] | [5] | [7] | [8] | [9]

COC(=O)c1nc(Cl)c(Cl)nc1N
active: [2] 19 µM | [7] 6.74 µM
inactive: [1] | [4] | [9]

C=C(C)C(=O)OCCCCCCCCCCCCC
inactive: [1] | [2] | [3] | [5] | [6] | [7] | [9]

CO[C@]1(NC(=O)CSC(F)F)C(=O)N2C(C(=O)O)=C(CSc3nnnn3CCO)CO[C@H]21
inactive: [1] | [2] | [3] | [5] | [6] | [7] | [8] | [9]

CC(CN(C)C)C(C)(O)Cc1ccc(Cl)cc1 (stereo not given)
inactive: [1] | [2] | [3] | [4] | [5] | [6] | [7] | [8] | [9]

N#CCc1ccc(Cl)cc1Cl
inactive: [1] | [2] | [3] | [4] | [5] | [6] | [7] | [8]

Oc1cccc(O)c1O
inactive: [1] | [2] | [4] | [5] | [6] | [7] | [8] | [9]

CCOC(C)=O
inactive: [1] | [2] | [3] | [5] | [6] | [7] | [8]

CN1C(=O)N(c2ccccc2Br)Cc2cnc(Nc3ccc4c(c3)OCC(CO)O4)nc21 (stereo not given)
inactive: [1] | [2] | [4] | [8]
active: [6] 6.92 µM | [7] 17.4 µM

CC(C)C(O)(c1ccc(OC(F)(F)F)cc1)c1cncnc1 (stereo not given)
inactive: [1] | [2] | [3] | [4] | [5] | [7] | [8] | [9]

CCCCCCNC(=O)n1cc(F)c(=O)[nH]c1=O
inactive: [1] | [2] | [3] | [4] | [5] | [6] | [7] | [8] | [9]

O=C1c2ccccc2C(=O)C1(O)O
inactive: [1] | [2] | [5] | [6] | [7] | [9]

CCC1(CO)COCOC1
inactive: [1] | [2] | [4] | [5] | [6] | [7] | [8] | [9]

CC(=O)NC1(c2cccc(F)c2)CCN(CC[C@@]2(c3ccc(Cl)c(Cl)c3)CN(c3ccccc3)C(=O)CO2)CC1
active: [3] 43.8 µM | [5] 43.8 µM | [6] 17.4 µM | [7] 31 µM
inactive: [1] | [10] | [4] | [8] | [9]

O=C=Nc1cccc(C(F)(F)F)c1
inactive: [1] | [10] | [3] | [4] | [5] | [7]

C=CCc1ccccc1OCC(O)CNC(C)C (stereo not given)
inactive: [1] | [2] | [3] | [4] | [5] | [6] | [7] | [8] | [9]

CC=C(Cl)Cl
inactive: [1] | [10] | [3] | [4] | [5] | [7]

CN1C(=O)OC(C)(C)C1=O
inactive: [1] | [2] | [4] | [5] | [6] | [7] | [8] | [9]

Cc1cccc(N(C)C(=S)Oc2ccc3c(c2)CCC3)c1
inactive: [1] | [2] | [4] | [5] | [6] | [7] | [8] | [9]

CC(CO)CO
inactive: [1] | [2] | [4] | [5] | [6] | [7] | [8] | [9]

CCOC(=O)c1ccc(O)c(O)c1
inactive: [1] | [2] | [3] | [5] | [6] | [7] | [9]

Cc1[nH]cnc1CN1CCc2c(c3ccccc3n2C)C1=O
inactive: [1] | [2] | [4] | [5] | [6] | [7] | [9]

Cc1ccc(OC(=O)c2ccccc2O)cc1
inactive: [1] | [10] | [3] | [4] | [5] | [6] | [7] | [8] | [9]

CO/N=C(/C(=O)N[C@@H]1C(=O)N2C(C(=O)O)=C(COC(N)=O)CS[C@H]12)c1ccco1
inactive: [1] | [2] | [4] | [5] | [6] | [7] | [8] | [9]

O=C(OCC(O)CO)c1ccccc1Nc1ccnc2cc(Cl)ccc12 (stereo not given)
active: [6] 7.56 µM | [7] 8.49 µM
inactive: [1] | [2] | [5] | [8]

C[C@@H](O[C@H]1OCCN(Cc2n[nH]c(=O)[nH]2)[C@H]1c1ccc(F)cc1)c1cc(C(F)(F)F)cc(C(F)(F)F)c1
inactive: [1] | [10] | [4] | [9]
active: [3] 16.9 µM | [5] 19 µM | [6] 16.9 µM

CS(=O)(=O)c1ccc(-c2cn3ccccc3n2)cc1
inactive: [1] | [2] | [4] | [8] | [9]

CCCCCCCCN
inactive: [1] | [10] | [3] | [4] | [5] | [6] | [7] | [8]

COc1cc(N)c(Cl)cc1C(=O)NC1CCN(CCCOc2ccc(F)cc2)CC1OC (stereo not given)
active: [6] 3.01 µM | [7] 3.01 µM
inactive: [1] | [2] | [4] | [5]

Cc1ccc(CO)cc1
inactive: [1] | [2] | [3] | [5] | [7] | [8]

Nc1nc2ccc([N+](=O)[O-])cc2s1
inactive: [1] | [2] | [5] | [7] | [8] | [9]

O=C(O)CCCCCCCCCCCBr
inactive: [1] | [2] | [3] | [4] | [5] | [7] | [8] | [9]

CCCCCC[C@@H](O)C/C=C\CCCCCCCC(=O)OCC(O)CO (stereo not given in full)
inactive: [1] | [2] | [3] | [4] | [5] | [6] | [7] | [8] | [9]

C1COC1
inactive: [1] | [2] | [3] | [4] | [5] | [6] | [7] | [8]

NC(=O)c1ccncc1
inactive: [1] | [2] | [3] | [4] | [5] | [6] | [7] | [8] | [9]

CCOC(=O)c1ccc(C#Cc2ccc3c(c2)C(C)(C)CCS3)nc1
inactive: [1] | [2] | [4] | [5] | [8] | [9]

Clc1cc(Cl)nc(Cl)n1
inactive: [1] | [2] | [3] | [4] | [5] | [7] | [8] | [9]
